From PubChem BioAssay (Tox21)
Where “and” joins values, the source holds several entries; their conditions need not be identical. Identical values can stand only once. Calls of active or inactive are those of the source. Where a call stands in place of a potency, no number is given. Calls come from the whole dose curve.

Target: Gonadotropin-releasing hormone receptor (Homo sapiens) (UniProt P30968)
Assay: Human gonadotropin-releasing hormone receptor (GnRHR) small molecule agonists, calcium flux assay in GnRHR-HEK293 cells (AID 1920063); note: nearly all actives have a fitted effect of over 35% in size
Method in brief: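 Agonist activity was measured as intracellular calcium flux in HEK293 cells engineered to stably express human GnRHR. After dye loading for 1 hour at 37 C, compounds in DMSO were added and fluorescence was followed for 3 minutes.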
Potency is the fitted concentration of half-maximal effect.

Chain of Gonadotropin-releasing hormone receptor (Homo sapiens) (P30968 whole entry, looked up): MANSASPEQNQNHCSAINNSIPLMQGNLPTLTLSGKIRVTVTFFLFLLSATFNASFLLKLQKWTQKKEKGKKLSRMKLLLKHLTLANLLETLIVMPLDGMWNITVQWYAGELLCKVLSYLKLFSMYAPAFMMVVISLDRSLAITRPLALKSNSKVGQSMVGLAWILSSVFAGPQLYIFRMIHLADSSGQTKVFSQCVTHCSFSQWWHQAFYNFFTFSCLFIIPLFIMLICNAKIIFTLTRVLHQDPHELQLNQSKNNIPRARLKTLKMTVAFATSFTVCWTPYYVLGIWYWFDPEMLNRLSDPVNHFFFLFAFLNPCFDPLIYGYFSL

| SMILES | Potency |
| --- | --- |
| CC(C)(O)C(=O)c1ccc(OCCO)cc1 | inactive |
| CCCC1O[C@@H]2C[C@H]3[C@@H]4CCC5=CC(=O)C=C[C@]5(C)[C@H]4[C@@H](O)C[C@]3(C)[C@]2(C(=O)CO)O1 (stereo partly specified) | inactive |
| CC(=O)O[C@@H]1C[C@@H]2CC[C@@]1(C)C2(C)C | inactive |
| C(=C\c1ccccc1)/c1ccccc1 | inactive |
| C=CC(=O)CC | inactive |
| CS(=O)(=O)c1ccc(Cl)cc1 | inactive |
| CCCCCCCO | inactive |
| CN(C)c1cc(NC(=O)CNC(C)(C)C)c(O)c2c1C[C@H]1C[C@H]3[C@H](N(C)C)C(=O)C(C(N)=O)=C(O)[C@@]3(O)C(=O)C1=C2O | inactive |
| CC(C)=CCCC(C)O (stereo unspecified) | inactive |
| CCC(C)(C)C1CCCCC1OC(C)=O (stereo unspecified) | inactive |
| OCc1c2ccccc2cc2ccccc12 | inactive |
| CCOCCOCC | inactive |
| C/C=C/CO | inactive |
| CC(O)C(CO)C(C)O (stereo unspecified) | inactive |
| CCN(CC#N)c1cccc(C)c1 | inactive |
| CC1(C)C(O)C(C)(C)C1O (stereo unspecified) | inactive |
| CCCCOC(=O)C(C)OC(=O)CCC (stereo unspecified) | inactive |
| Cc1ccc(N(C)C)cc1 | inactive |
| CCOC(=O)OC(=O)OCC | inactive |
| NS(=O)(=O)c1cc2c(cc1C(F)(F)F)NC(Cc1ccccc1)NS2(=O)=O (stereo unspecified) | inactive |
| CC(C)(C)c1ccc(C(=O)CCCCl)cc1 | inactive |
| O=C1OC2(c3cc(Br)c(O)c(Br)c3Oc3c2cc(Br)c(O)c3Br)c2c(Cl)c(Cl)c(Cl)c(Cl)c21 | 39 µM (active) and 23.6 µM (active) |
| Nc1ccc2cc3ccccc3cc2c1 | inactive |

| SMILES | Potency |
| --- | --- |
| C#C[C@]1(O)CC[C@H]2[C@@H]3CCC4=CC(=O)CC[C@@H]4[C@H]3CC[C@@]21C | inactive |
| c1cc(C(c2ccc(OCC3CO3)cc2)C(c2ccc(OCC3CO3)cc2)c2ccc(OCC3CO3)cc2)ccc1OCC1CO1 (stereo unspecified) | inactive |
| C=CC(=O)OCCCCCCCC | inactive |
| CC(=O)OCC(=O)[C@@]1(O)CC[C@H]2[C@@H]3CCC4=CC(=O)C=C[C@]4(C)[C@H]3[C@@H](O)C[C@@]21C | inactive |
| CCCCC(CC)COCCC#N (stereo unspecified) | inactive |
| C=C[C@H]1CN2CC[C@H]1C[C@@H]2[C@@H](O)c1ccnc2ccc(OC)cc12 | inactive |
| CN(C)/N=N/c1nc[nH]c1C(N)=O | inactive |
| [Cl][Dy]([Cl])[Cl] | inactive |
| CC(C)CCCCCCCCCCCCCCC(=O)O | inactive |
| NC(=O)c1ncn([C@@H]2O[C@H](CO)[C@@H](O)[C@H]2O)c1O | inactive |
| C=C[Si](OC(=C)C)(OC(=C)C)OC(=C)C | inactive |
| CC(=O)OCCCc1ccccc1 | inactive |
| Cc1cccc2c1ccc1ccccc12 | inactive |
| CCCCCCCC/C=C\CCCCCCCC(N)=O | inactive |
| O=C1c2ccccc2C(=O)C1c1ccc2cc(S(=O)(=O)O)cc(S(=O)(=O)O)c2n1 | inactive |
| C=C(C)C(=O)NCCCN(C)C | inactive |
| N=c1nc(N2CCCCC2)cc(N)n1O | inactive |
| COC(=O)Cc1cccc2ccccc12 | inactive |
| NNC(=O)c1cccc(C(=O)NN)c1 | inactive |
| CCN1CCc2nc(N)oc2CC1 | inactive |
| CC1(C)[C@H]2CC[C@](C)(C2)[C@H]1O | inactive |
| CC(C)(C)c1cc(C(C)(C)C)c(O)c(C(C)(C)C)c1 | inactive |
| COc1cccc2c1C(=O)c1c(O)c3c(c(O)c1C2=O)C[C@@](O)(C(C)=O)C[C@@H]3O[C@H]1C[C@H](N)[C@H](O)[C@H](C)O1 | 34.9 µM (active) |
